Test results published in PubChem BioAssay (NCI).
About 83,000 compounds went through this panel and 20% of them were active in at least one assay; those are over-represented in the sample as a whole.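 Step 1: grow cells in 96-well plates. Step 2: add test compound at a single concentration. Step 3: incubate 48 h. Step 4: record percent growth.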 Unmarked numbers belong to inactive results. Active and inactive are the calls of the source. The calls were made as follows: active = growth percent below 10; inactive = the rest.

Experiments:
Test in all cases: NCI-60 one-dose screen, 48 h (100 = growth as untreated, 0 = no growth, -100 = all killed)
Conditions in all cases: 10 µM unless noted
[1] = system: HCT-15 colon
[2] = system: HT29 colon
[3] = system: SNB-75 CNS
[4] = system: SNB-19 CNS
[5] = system: U251 CNS
[6] = system: PC-3 prostate
[7] = system: SK-MEL-5 melanoma
[8] = system: UACC-62 melanoma
[9] = system: SK-MEL-28 melanoma
[10] = system: LOX IMVI melanoma

SMILES	growth [1]	growth [2]	growth [3]	growth [4]	growth [5]	growth [6]	growth [7]	growth [8]	growth [9]	growth [10]
CCCCCCCCCCC(C[N+](C)(C)C/C=C/c1ccccc1)C(O)c1ccccc1 (stereo not given)	79.1%	-79.8% (active)	5.59% (active)	35.8%	-93.9% (active)	-29.9% (active)	30.6%	17.4%	21.2%	
COc1cc(NC(C)CCCN)c2nccc(C)c2c1OC (stereo not given)	84.4%	57.9%	103%	97.6%	64.5%	72.3%	86.8%	97.2%	117%	
COC1NC(Cl)=C(C#N)C(C#N)(C#N)C1(C)C (stereo not given)	121%	108%	105%	115%	105%	122%	111%		124%	98.7%
CCOC(=O)C1CCCN1C(=O)C1(NC(C)=O)CCCC1 (stereo not given)	106%	124%	95.7%	125%	104%	95.6%	109%	121%	114%	
Cc1ccc(NC(=O)CCl)cc1Cl	80.9%	107%	91%	94.5%	80.5%	86.8%	87.2%	80.5%	107%	
CCCCCCCCCCCCc1ccc([N+](CC)(CC)CC)cc1	96%	39.3%	33.5%	31.7%	29.6%	25.1%	-75.5% (active)		28.9%	32.9%
N=C(c1ccccc1)N(Cc1ccccc1)Cc1ccccc1	74.8%	53.4%	97.7%	99.8%	96.7%	81.5%	104%	87.3%	98.8%	
Cc1cc2c(-c3nc4ccccc4[nH]3)c(O)c(O)cc2c(O)c1-c1c(C)cc2c(-c3nc4ccccc4[nH]3)c(O)c(O)cc2c1O	11.9%	10.5%	5.43% (active)	7.78% (active)	-58.7% (active)	6.02% (active)	-8.04% (active)		19.8%	-26.5% (active)
COc1ccc(C2=C/C(=C\c3ccc(Cl)cc3)C(=O)NN2C(=S)NN)cc1	104%	109%	61.2%	103%	104%	92.3%	97.7%	86.6%	113%	
COC(=O)[C@H](Cc1cn(C)cn1)NC(=O)[C@H](CC(=O)OCc1ccccc1)NC(=O)Nc1cc(C(F)(F)F)cc(C(F)(F)F)c1	-82.2% [100 µM] (active)	-85.2% [100 µM] (active)	-98.6% [100 µM] (active)	-93% [100 µM] (active)	-96.5% [100 µM] (active)	-94.1% [100 µM] (active)	-97.3% [100 µM] (active)	-98.3% [100 µM] (active)	-95.6% [100 µM] (active)	
CCCCCCCCCCCCOC(=O)/C=C\C(=O)NC(N)=O	57.9%	88.6%	81.5%	91.6%	74%	71.6%	99.6%	82%	99.2%	
COC(=O)C(C)[C@H]1CC[C@@H]2[C@]1(C)CC=C1[C@]23C=C[C@]2(C[C@@H](OC(C)=O)CC[C@]12C)C(C(=O)OC)C3C(=O)OC (stereo not given in full)	61.5%	95.2%	98.5%	95.9%	88.8%	57.1%	60.6%	79.9%	95%	
CCN(CCO)CCNc1ccc(C)c2sc3cc(OC)ccc3c(=O)c12	41.1%	33.1%	70.9%	67.7%	54%	71.2%	80.6%		94.2%	50.7%
CC[n+]1c(C)ccc2cc(C)ccc21	94.5%	108%	83.7%	92.7%	93.5%	104%	99.2%	96.1%	105%	
O=C(O)c1ccc(Br)nc1	97.8%	96.1%	81.7%	95.3%	93.8%	97.3%	102%	95.8%	104%	
